Screens: PubChem BioAssay, National Center for Advancing Translational Sciences (NCATS)
MmCpn inh – inhibitors of Methanococcus maripaludis chaperonin TRiC (MmCpn). Potency, µM (titrated, usually from 76.9 µM), for the others: at the highest dose activity, negative = inhibition, most hits filed as inhibitors. purified Mm-Cpn ATPase, ADP Transcreener TR-FRET. 330,000 compounds, 0.031% hits. AID 504842; note: potency is the fitted concentration of half-maximal effect; nearly all actives have a fitted effect of over 80% in size
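Reaction buffer contained 30 mM Tris pH 7.4, 100 mM KCl, 5 mM MgCl2 and 1 mM DTT. Mm-CPN (25 nM final) hydrolysed 10 uM ATP over 30 min at 37°C; ADP was read by HTRF.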
Sfp PPTase inh – Sfp phosphopantetheinyl transferase inhibition; Q9F4F7; 310,000 compounds, 3.5% hits; AID 1490; Biochemical Sfp PPTase activity, qHTS; Potency, µM, for the others: largest response in the series, negative = inhibition, most hits filed as inhibitors;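 note: the enzyme is Sfp with the accession as filed and its product quenches rhodamine fluorescence; potency is the fitted concentration of half-maximal effect; 0% = enzyme reaction without inhibitor and -100% = no enzyme wells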
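Reaction rates are the 30-min fluorescence difference (ex 525, em 598 nm) in wells containing 15 nM Sfp, 5 uM rhodamine-CoA and 12.5 uM BHQ-2-YbbR at pH 7.6 with 10 mM MgCl2.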
VDR inh – inhibitors of human vitamin D receptor; VDR-SRC2-3 peptide fluorescence polarization, 2 h; Potency, µM, inactives show max response, negative = inhibition, actives largely listed as inhibitors; 400,000 compounds, 0.93% hits; note: potency is the fitted concentration of half-maximal effect
Target sequence (P11473 whole entry, looked up): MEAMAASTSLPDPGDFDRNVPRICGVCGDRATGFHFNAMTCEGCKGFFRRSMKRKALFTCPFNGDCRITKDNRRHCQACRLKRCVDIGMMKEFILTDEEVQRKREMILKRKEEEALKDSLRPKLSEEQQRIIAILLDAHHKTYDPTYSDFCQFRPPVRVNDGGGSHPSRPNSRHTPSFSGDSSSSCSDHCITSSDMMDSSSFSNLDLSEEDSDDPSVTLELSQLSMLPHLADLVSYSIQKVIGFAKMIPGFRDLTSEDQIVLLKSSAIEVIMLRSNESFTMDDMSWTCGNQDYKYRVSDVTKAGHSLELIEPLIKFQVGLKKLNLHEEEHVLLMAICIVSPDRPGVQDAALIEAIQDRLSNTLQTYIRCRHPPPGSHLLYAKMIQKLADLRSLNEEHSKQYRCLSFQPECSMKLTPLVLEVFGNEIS
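Two reagent solutions held at 4 deg C in the dark were dispensed, compounds pinned at 23 nl, and the mixture incubated 2 h at room temperature. Read-out: fluorescence polarization of VDR–SRC2-3 peptide binding.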
PLK1 PBD block – blocks phosphopeptide binding to human PLK1 polo-box domain | P53350 | 360,000 compounds, 2.8% hits | AID 720504 | Plk1 PBD binding of FITC phosphopeptide, fluorescence polarization | Potency, µM, for the others: max response, negative = inhibition, actives largely listed as inhibitors; note: potency is the fitted concentration of half-maximal effect; series mostly up to about 57 µM; nearly all actives have a fitted effect of over 65% in size
CCT chaperon mod – modulators of cytosolic chaperonin (CCT/TRiC) activity | purified chaperonin ATPase assay, HTRF ADP detection, 30 min | 360,000 compounds, 0.3% hits | activity change, % (no concentration beside the values), hits read low | AID 651819; in the data active = activity change below about -30%
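TRiC at 40 or 20 nM final (batch-dependent) in 30 mM Tris pH 7.4, 100 mM KCl, 5 mM MgCl2, 1 mM DTT, with compound at single 76 uM and 10 uM ATP, 30 min at 37 deg C. ADP detected by HTRF Transcreener, 665/615 ratio.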
G9a block – G9a (human) methyltransferase inhibition; Potency, µM (titrated, usually from 102 µM), for inactives: top-dose activity, negative = inhibition, hits mostly inhibitors; G9a H3K9 monomethylation, AlphaScreen, 2 h; Q96KQ7; 350,000 compounds, 8.8% hits; note: potency is the fitted concentration of half-maximal effect; nearly all actives have a fitted effect of over 75% in size
Target sequence (Q96KQ7 913-1193 limits assumed): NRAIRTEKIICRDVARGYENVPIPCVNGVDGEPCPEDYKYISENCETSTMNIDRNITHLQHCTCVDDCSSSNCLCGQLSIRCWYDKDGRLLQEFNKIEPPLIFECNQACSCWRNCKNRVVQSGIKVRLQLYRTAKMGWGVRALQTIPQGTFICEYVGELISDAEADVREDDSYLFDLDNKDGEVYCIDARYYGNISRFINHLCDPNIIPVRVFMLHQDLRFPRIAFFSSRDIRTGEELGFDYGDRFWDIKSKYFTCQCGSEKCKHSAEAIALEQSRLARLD
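Signal arises when biotinylated H3K9 peptide, once monomethylated, bridges streptavidin donor and antibody-captured acceptor beads. Enzyme at 20 nM was preincubated 15 min with test compounds; peptide 500 nM and SAM 20 uM then reacted for 2 h.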
Numbers without * were called inactive; ? = inconclusive; / = not tested or not shown; [ ] = remark or other dose. Rows were chosen to be rich in hits. Some 10% of all compounds tested hit in one or more screens of this group. Unless noted, calls come from the whole dose curve; as a rule, active = well fitted curve in the direction sought with a large enough effect; inconclusive = small, poorly fitted or top-dose-only effect, or another doubt; inactive = no such curve, though single readings can be large; an effect the other way counts as inactive or inconclusive. Unless noted, % is set by controls: 0 for no effect and ±100 for the full control effect.

SMILES	MmCpn inh	Sfp PPTase inh	VDR inh	PLK1 PBD block	CCT chaperon mod	G9a block
Cc1ccc(C)c(OCC(O)CN2CCC(Cc3ccccc3)CC2)c1 (configuration not stated)	-4.0%	0.6%	-25.9%	6.0%	-3.2	-42.9%
COc1ccc(C(=O)Nc2nnc(S(=O)(=O)N3CCCCCC3)s2)cc1OC	-0.6%	9.6%	3.0%	-17.2%	-3.5	?
CCCCCCCCCC(=O)NO	/	-2.4%	0.1%	/	/	6.5%[12.7 µM]
CCOC(=O)[C@@H](N)CS	/	28.2µM*	39.8µM*	/	/	?
O=C(NCc1cccnc1)/C(=C/c1ccc(-c2cccc(C(F)(F)F)c2)o1)NC(=O)c1ccccc1	0.1%	5.0%	-7.3%	-11.5%	-0.6	-2.5%[59 µM]
O=C(O)c1ccc(S(=O)(=O)c2ccc3c(c2)C(=O)N(NC(=O)c2ccncc2)C3=O)cc1	0.5%	-15.2%	3.0%	-7.1%	-1.5	50.1µM*
O=C(NCc1ccccc1)c1cnc(N2CCCCC2)c2ccccc12	/	/	-3.1%	/	/	22.8%[59 µM]
Cc1ccc(NC(=O)CSc2nncn3c2cc2sccc23)cc1F	/	/	12.2%	/	/	-4.9%[59 µM]
CCCc1nc2c(sc3nc4c(cc32)COC(C)(C)C4)c(=O)n1Cc1ccco1	0.9%	28.2µM*	1.9%	-6.4%	-1.9	-28.1%[12.7 µM]
Cc1cc2nc(/C(C#N)=C/c3ccncc3)[nH]c2cc1C	0.7%	-0.3%	22.4µM*	26.7µM*	-2.2	5.9%
COc1ccc(N/C=C2\CCc3ccccc3C2=O)cc1	1.5%	56.2µM*	9.4%	-3.5%	1.4	2µM*
CN(C)c1ccc(C=C(C#N)C(=O)c2ccccc2)cc1Br	/	/	/	0.844µM*	-0.9	/
Cc1ccc(S(=O)(=O)N2[C@@H](c3cccc(Cl)c3)C(C(=O)O)=CC[C@H]2c2cccc(Cl)c2)cc1	-5.0%	/	-18.3%	26.7µM*	-2.0	14.0%[2.33 µM]
CC1(CC(=O)N/N=C/c2cc([N+](=O)[O-])c(O)cc2O)OCCO1	-3.8%	6.0%	?	9.47µM*	-0.1	39.8µM*
COc1ccc(CNC(=O)CCc2c(C)c3ccc(OC)c(C)c3oc2=O)cc1OC	/	/	5.1%	/	/	1.0%[59 µM]
O=C(O)c1cc(N2C(=O)C=CC2=O)cc(N2C(=O)C=CC2=O)c1	/	/	?	2.67µM*	1.9	/
CCOCCCn1c(=S)[nH]c2cc(C(=O)N3CCC(C(N)=O)CC3)ccc2c1=O	-0.3%	-24.3%	-12.7%	-4.8%	0.7	35.5µM*
O=C(COC(=O)[C@H](Cc1ccccc1)NC(=O)c1cccs1)Nc1c(Cl)cccc1Cl	1.1%	12.2%	-6.5%	1.0%	-1.8	50.1µM*
CCOc1cc(C2C(C(=O)OC)=C(C)NC3=C2C(=O)c2ccccc23)ccc1OC (configuration not stated)	/	/	5.3%	/	/	?
Cc1ccc2nc(-c3ccccc3N)[nH]c2c1	-9.0%	2.5%	?	29.9µM*	-0.8	12.4%[59 µM]
COc1ccc(-n2c(=O)cnc3cnc(N(C)C)nc32)cc1	/	15.5%	1.2%	/	/	-2.2%[0.501 µM]
CC(=O)c1ccc2noc(-c3ccc(Cl)cc3)c2c1	-2.4%	-4.1%	5.3%	-9.8%	-2.5	?
CCc1ccc(OCc2nnc(SCc3ccc(C(=O)O)cc3)o2)cc1	0.4%	0.2%	-11.3%	-17.6%	0.8	/
Cc1[nH]c2ccccc2c1C(Nc1nccs1)c1ccncc1 (configuration not stated)	3.5%	11.8%	-7.0%	-29.7%	1.1	-17.0%[59 µM]
C/C(CCc1ccc2c(c1)OCO2)=N\N=C(/N)SC1CC(=O)N(c2ccccc2F)C1=O (configuration not stated)	-2.3%	79.4µM*	1.3%	-5.3%	-2.7	33.5%[0.501 µM]
SMILES	MmCpn inh	Sfp PPTase inh	VDR inh	PLK1 PBD block	CCT chaperon mod	G9a block
CCOc1ccc(NC(=O)Cn2c(=O)oc3cc(S(=O)(=O)N4CCC(C)CC4)ccc32)cc1	/	/	-7.8%	/	/	-5.1%[59 µM]
CCOc1cc(C2C(C(=O)OC)=C(C)NC3=C2C(=O)c2ccccc23)cc(Br)c1OCC (configuration not stated)	/	/	?	/	/	10µM*
CCN(CC)CCN1C(=O)c2oc3ccccc3c(=O)c2C1c1cccc(Br)c1 (configuration not stated)	-0.2%	10.4%	15.4%	-7.3%	-1.4	50.1µM*
Cc1ccc(C2C(C(N)=S)=C(N)OC3=C2C(=O)CC(C)(C)C3)cc1 (configuration not stated)	-1.1%	3.55µM*	?	0.8%	-0.3	?
COCCCN(C(=S)Nc1cc(Cl)cc(Cl)c1)C(C)c1ccccn1 (configuration not stated)	0.2%	25.1µM*	?	16.8µM*	2.4	?
O=C(Nc1cccc(N=Cc2cc(Cl)cc(Br)c2O)c1)c1ccco1	-2.6%	6.2%	0.3%	-28.9%	-1.8	23.2%[59 µM]
CCCCCn1c(CCCNC(=O)c2ccccc2)nc2ccccc21	/	/	-15.6%	/	/	6.0%[59 µM]
S=c1[nH]nc(-c2cccc(Cl)c2)n1/N=C/c1ccc(-c2ccccc2Br)o1	-12.1%	-4.9%	-4.2%	-7.1%	-0.3	?
COc1cccc([C@@H]2Oc3ccc(Br)cc3C[C@H]2OC(=O)Nc2ccc(C)c(Br)c2)c1	/	-13.7%	-14.0%	/	/	/
COc1ccc(-c2nc(Cn3c(SCc4cccc(C(F)(F)F)c4)nc4cccnc43)c(C)o2)cc1OC	/	/	16.3%	/	/	?
CCCS(=O)(=O)N1CCN(C(=O)CCC2CCCC2)CC1	2.3%	11.2%	-9.2%	-5.8%	-2.2	-40.6%[59 µM]
c1ccc(CSc2ccc(-c3ccccn3)nn2)cc1	?	9.1%	11.3%	-3.1%	0.9	-39.3%
CCCN1C2=C(C(=O)CC(C)(C)C2)C(c2ccc(F)cc2)C2=C1c1ccccc1C2=O (configuration not stated)	0.9%	6.3%	-14.1%	11.9µM*	1.9	11.2µM*
CCCc1cc(C(N)=O)c(NC(=O)C2CCCO2)s1 (configuration not stated)	0.5%	-80.4%	-27.8%	10.6µM*	0.4	?
CC(C)(C)c1ccc(O)c(N)c1	1.3%	?	/	/	/	?
CCCCc1nnc(NC(=O)CSc2nc(O)c(Cc3ccccc3)c(=O)[nH]2)s1	0.3%	1.5%	-3.5%	26.7µM*	-3.0	?
Cc1ccccc1C(=O)Nc1c(C)nc(Nc2ccccc2)nc1Nc1ccccc1	/	/	-10.8%	/	/	5.2%[59 µM]
Cc1ccc(C(=O)N2c3ccc(F)cc3CCC2C)o1 (configuration not stated)	-0.9%	3.3%	-4.1%	-9.4%	1.2	-7.8%[59 µM]
Cc1ccc(CSc2ccc(-c3ccc4c(c3)OCO4)nn2)cc1	-1.2%	-19.3%	-21.3%	-19.4%	-9.7	50.1µM*
Cc1ccc(C(=O)Nc2nc(=O)n(C)s2)cc1	1.1%	7.6%	-11.4%	3.0%	-3.8	/
CCCc1cc(=O)[nH]c(SCC(=O)c2ccc(S(=O)(=O)N3CCCC3)cc2)n1	-0.3%	-8.4%	-1.1%	-13.6%	-2.1	50.1µM*
CCO/C=C1/C(=O)N(Cc2ccccc2)C(=O)c2ccccc21	-1.8%	31.0%	-31.7%	?	-0.5	14.1µM*
